# Reference: the supplement of paper PMC9801561
# ± gives the standard deviation of the averaged measurements.
# Legend:
# [1] = system: Escherichia coli Nissle 1917; test: area under OmniLog respiration curve over 48 h (OmniLog units x h); higher = more growth / nutrient utilisation; extreme values may be limits of the assay; conditions: incubation: 48 h, 37 °C
# [2] = system: Escherichia coli Nissle 1917; test: DuctApe activity index of respiration/growth curve (0 no growth to 9 maximum) (index 0-9); higher = more growth / nutrient utilisation, active = 3 or more; extreme values may be limits of the assay; conditions: incubation: 48 h, 37 °C
# [3] = nutrient role: sole nitrogen source (pyruvate carbon)
# [4] = nutrient role: C-Source, carboxylic acid
# [5] = nutrient role: C-Source, amino acid
# [6] = nutrient role: sole phosphorus source (pyruvate carbon)
# [7] = nutrient role: C-Source, carbohydrate
# [8] = nutrient role: sole sulfur source (pyruvate carbon)
# 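Wherever DuctApe activity index of respiration/growth curve (0 no growth to 9 maximum) is given: biolog PM4 phosphorus and sulfur plates, tetrazolium violet dye reduction read in the OmniLog every 15 min, kinetic curves scored by DuctApe, each plate run in triplicate.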
compound,measurement,setting,value
NC(N)=O,area under OmniLog respiration curve,[1]; [3],4.72
same,DuctApe activity index,[2]; [3],0 (inactive)
O=C(O)CO [Glycolic acid],area under OmniLog respiration curve,[1]; [4],7210 ± 370
same,DuctApe activity index,[2]; [4],7.67 (active)
COC(=O)[C@@H](C)O [D-Lactic acid Methyl Ester],area under OmniLog respiration curve,"[1]; nutrient role: C-Source, ester",7990 ± 370
same,DuctApe activity index,"[2]; nutrient role: C-Source, ester",8 (active)
NCC(=O)N1CCC[C@H]1C(=O)O,area under OmniLog respiration curve,[1]; [5],7860 ± 920
same,DuctApe activity index,[2]; [5],8 (active)
O=C(O)CCC(=O)O [Succinic acid],area under OmniLog respiration curve,[1]; [4],9020 ± 680
same,DuctApe activity index,[2]; [4],8.67 (active)
CCCC(=O)C(=O)O [a-Keto-Valeric acid],area under OmniLog respiration curve,[1]; [4],4.72
same,DuctApe activity index,[2]; [4],0 (inactive)
Oc1nc(O)c2nc(O)[nH]c2n1 [Uric acid],area under OmniLog respiration curve,[1]; [3],986 ± 490
same,DuctApe activity index,[2]; [3],2.33 (inactive)
C[C@@H](OP(=O)(O)O)[C@H](N)C(=O)O [O-Phospho-L-Threonine],area under OmniLog respiration curve,[1]; [6],9330 ± 620
same,DuctApe activity index,[2]; [6],8.67 (active)
O=C(O)c1ccccc1O [2-Hydroxybenzoic acid],area under OmniLog respiration curve,[1]; [4],4.72
same,DuctApe activity index,[2]; [4],0 (inactive)
O=C(O)C(O)C(O)C(=O)O (stereo not given) [m-Tartaric acid],area under OmniLog respiration curve,[1]; [4],4.72
same,DuctApe activity index,[2]; [4],0 (inactive)
OCC1(O)OC[C@@H](O)[C@H](O)[C@@H]1O (stereo partly drawn) [D-Tagatose],area under OmniLog respiration curve,[1]; [7],6560 ± 520
same,DuctApe activity index,[2]; [7],7.33 (active)
NCCCCN=C(N)N [Agmatine],area under OmniLog respiration curve,[1]; [3],336 ± 570
same,DuctApe activity index,[2]; [3],0 (inactive)
Nc1ccn([C@@H]2O[C@H](CO)[C@@H](OP(=O)(O)O)[C@H]2O)c(=O)n1 [Cytidine 3`-Monophosphate],area under OmniLog respiration curve,[1]; [6],4.72
same,DuctApe activity index,[2]; [6],0 (inactive)
N[C@@H](CCC(=O)N[C@@H](CS)C(=O)NCC(=O)O)C(=O)O [Glutathione],area under OmniLog respiration curve,[1]; [8],1690 ± 30
same,DuctApe activity index,[2]; [8],5 (active)
N[C@@H]1C(O)O[C@H](CO)[C@@H](O)[C@@H]1O (stereo partly drawn) [D-Mannosamine],area under OmniLog respiration curve,[1]; [3],1020 ± 700
same,DuctApe activity index,[2]; [3],1.67 (inactive)
